Several values for one entry are separate records, joined by “and”; a condition that tells them apart may be missing. Identical values can stand only once. Results filed as inconclusive are left out. Where a call stands in place of a potency, no number is given. Activity calls are given as the source filed them. Unless noted, the call rests on the fitted dose curve; in most records, active means well fitted curve in the direction sought with a large enough effect in the repeat runs; inconclusive means weak or mixed curves; inactive means no such curve, though single readings can be large; an effect the other way counts as inactive or inconclusive.
Columns and labels:
[1] = qHTS assay to identify small molecule antagonists of the glucocorticoid receptor (GR) signaling pathway - cell viability counter screen (AID 720693); further: nearly all actives have a fitted effect of over 55% in size
[2] = qHTS assay for identifying genotoxic compounds that show differential cytotoxicity against isogenic chicken DT40 cell lines with known DNA damage response pathways - wild type cell line (AID 743012); further: nearly all actives have a fitted effect of over 60% in size; further: potency means the concentration at half of the fitted maximal effect
How it was run: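 CellTiter-Glo luminescence readout of viability in wild type DT40 cells after 40 h compound exposure at 37 C/5% CO2; 300 cells/well; reagent incubated 30 min at room temperature before reading.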

[3] = qHTS assay for identifying genotoxic compounds that show differential cytotoxicity against isogenic chicken DT40 cell lines with known DNA damage response pathways - Rev3 mutant cell line (AID 743014); further: nearly all actives have a fitted effect of over 55% in size; further: potency means the concentration at half of the fitted maximal effect
[4] = qHTS assay to identify small molecule antagonists of the androgen receptor (AR) signaling pathway - cell viability counter screen (AID 743033; further: nearly all actives have a fitted effect of over 45% in size)
[5] = biological target: Androgen receptor (Homo sapiens) (UniProt P10275); test: qHTS assay to identify small molecule agonists of the androgen receptor (AR) signaling pathway using the MDA cell line (AID 743040; further: nearly all actives have a fitted effect of over 20% in size; further: potency means the concentration at half of the fitted maximal effect)
Androgen receptor (Homo sapiens), sequence (P10275 whole entry, looked up): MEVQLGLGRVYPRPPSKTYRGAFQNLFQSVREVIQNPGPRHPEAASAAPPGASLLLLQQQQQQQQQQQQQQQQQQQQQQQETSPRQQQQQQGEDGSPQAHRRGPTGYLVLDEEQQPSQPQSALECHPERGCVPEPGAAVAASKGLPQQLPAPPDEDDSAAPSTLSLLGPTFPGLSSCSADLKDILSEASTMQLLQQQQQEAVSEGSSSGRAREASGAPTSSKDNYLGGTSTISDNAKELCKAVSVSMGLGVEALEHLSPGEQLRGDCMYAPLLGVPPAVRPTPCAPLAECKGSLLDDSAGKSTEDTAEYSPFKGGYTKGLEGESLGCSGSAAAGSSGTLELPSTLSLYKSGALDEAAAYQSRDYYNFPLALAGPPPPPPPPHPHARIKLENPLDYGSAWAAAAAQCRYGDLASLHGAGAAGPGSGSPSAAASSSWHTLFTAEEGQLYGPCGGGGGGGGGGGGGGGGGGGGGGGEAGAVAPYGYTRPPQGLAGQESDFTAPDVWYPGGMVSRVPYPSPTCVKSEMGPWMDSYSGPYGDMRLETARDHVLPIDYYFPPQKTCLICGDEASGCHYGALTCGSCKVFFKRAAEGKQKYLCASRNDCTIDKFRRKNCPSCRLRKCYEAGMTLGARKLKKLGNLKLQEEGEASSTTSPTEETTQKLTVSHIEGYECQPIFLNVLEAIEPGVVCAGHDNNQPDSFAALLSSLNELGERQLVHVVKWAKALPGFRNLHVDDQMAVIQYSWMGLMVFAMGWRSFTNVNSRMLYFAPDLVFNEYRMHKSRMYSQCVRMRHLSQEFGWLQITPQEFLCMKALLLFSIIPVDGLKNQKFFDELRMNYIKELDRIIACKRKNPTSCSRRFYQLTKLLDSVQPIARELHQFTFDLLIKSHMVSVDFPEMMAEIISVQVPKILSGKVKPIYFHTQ
How it was run: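 Stable MMTV-luciferase reporter in MDA-kb2 cells; note the promoter carries GR as well as AR response elements. 16 h compound treatment, 37C, 0% CO2; ONE-Glo luminescence endpoint.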

[6] = biological target: Androgen receptor (Homo sapiens) (UniProt P10275); test: qHTS assay to identify small molecule antagonists of the androgen receptor (AR) signaling pathway using the MDA cell line (AID 743042; further: nearly all actives have a fitted effect of over 55% in size)
How it was run: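 Antagonist mode: compounds plus R1881 agonist added to MDA-kb2 AR-luc cells, incubated 16 h at 37C. Luciferase reporter luminescence quantified, with multiplexed CellTiter-Fluor readout for cell viability.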

[7] = qHTS assay for identifying genotoxic compounds that show differential cytotoxicity against isogenic chicken DT40 cell lines with known DNA damage response pathways - Rad54/Ku70 mutant cell line (AID 743015); further: nearly all actives have a fitted effect of over 60% in size; further: potency means the concentration at half of the fitted maximal effect
[8] = qHTS assay to identify small molecule antagonists of the androgen receptor (AR) signaling pathway using the MDA cell line - cell viability counter screen (AID 743041; further: nearly all actives have a fitted effect of over 45% in size; further: potency means the concentration at half of the fitted maximal effect)
How it was run: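 Using the breast carcinoma line MDA-kb2 AR-luc, test chemicals were co-incubated with R1881 for 16 h; CellTiter-Fluor reagent, added at 15.5 h, provided a fluorescence measure of live cells.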

[9] = biological target: Androgen receptor (Homo sapiens) (UniProt P10275); test: qHTS assay to identify small molecule antagonists of the androgen receptor (AR) signaling pathway (AID 743035; active means well fitted inhibition curve with a large enough effect in the signal ratio in the repeat runs, not every such curve was filed as active; the % refers to the signal ratio)
How it was run: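 AR-bla HEK293 reporter cells; 4 h settle at 37C/5% CO2; compound + R1881 agonist, 16 h at 37C; LiveBLAzer B/G FRET substrate 2 h RT; fluorescence intensity read. qHTS format.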

[10] = biological target: Androgen receptor (Homo sapiens) (UniProt P10275); test: qHTS assay to identify small molecule agonists of the androgen receptor (AR) signaling pathway (AID 743036; active means well fitted activation curve with a large enough effect in the signal ratio in the repeat runs, with a control signal flat, not every such curve was filed as active; the % refers to the signal ratio; further: potency means the concentration at half of the fitted maximal effect)
How it was run: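 AR-UAS-bla HEK293 cells, plated 4 h before dosing, were treated with compound for 16 h at 37C. beta-Lactamase reporter read after 2 h with LiveBLAzer B/G FRET substrate at room temperature.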

| SMILES | Potency [1] | Potency [2] | Potency [3] | Potency [4] | Potency [5] | Potency [6] | Potency [7] | Potency [8] | Potency [9] | Potency [10] |
| --- | --- | --- | --- | --- | --- | --- | --- | --- | --- | --- |
| COc1ccc(C(=O)c2cccc(O)c2)c(OC)c1 | inactive | inactive | inactive | inactive | inactive | inactive | – | – | – | – |
| CC(=O)OCC(=O)[C@@]12OC(C)(C)O[C@@H]1C[C@H]1[C@@H]3C[C@H](F)C4=CC(=O)C=C[C@]4(C)[C@@]3(F)[C@@H](O)C[C@@]12C | inactive | inactive | inactive | – | – | – | inactive | inactive | – | – |
| C/C=C/C=C/CCCCCCCO | inactive | 21.7 µM (active) | 30.6 µM (active) | – | – | – | 24.3 µM (active) | inactive | – | – |
| CCCCCCCCCOC(C)=O | inactive | inactive | inactive | inactive | – | – | – | inactive | – | – |
| CC1(C)C(=O)N(Br)C(=O)N1Cl | inactive | 61.1 µM (active) | 61.1 µM (active) | inactive | – | – | – | inactive | – | – |
| O=S(=O)(c1ccccc1)c1ccc(Cl)cc1 | inactive | 61.1 µM (active) | 61.1 µM (active) | – | – | – | 48.6 µM (active) | inactive | – | – |
| Cc1ccc(/C=N/n2c(-c3ccccc3)csc2=S)cc1 | inactive | 26.6 µM (active) | – | inactive | – | – | 29.8 µM (active) | – | – | – |
| Cc1ccnc2ccccc12 | inactive | inactive | – | inactive | – | – | inactive | – | – | – |
| Cc1cc(O)c2c(O)c3c(O)cccc3cc2c1 | inactive | inactive | inactive | inactive | inactive | inactive | – | – | inactive | – |
| CC1=C(C=O)C(C)(C)CCC1 | inactive | inactive | inactive | – | – | – | inactive | inactive | – | – |
| Cc1occc1C(=O)Nc1ccc(C(=O)N2CCC(F)(F)/C(=C\C(=O)N3CCC(N4CCCCC4)CC3)c3ccccc32)cc1 | inactive | inactive | inactive | – | inactive | inactive | – | inactive | – | inactive |
| Cc1cc(C(=C2C=CC(=Nc3ccc(S(=O)(=O)O)cc3S(=O)(=O)O)C=C2)c2ccc(Nc3ccc(S(=O)(=O)O)cc3)cc2)ccc1N | inactive | inactive | inactive | inactive | – | – | – | inactive | – | – |
| CC(=O)Oc1ccc(C(=C2CCCCC2)c2ccc(OC(C)=O)cc2)cc1 | inactive | inactive | – | inactive | – | – | inactive | – | – | – |
| CCCCOC(=O)CCS | inactive | inactive | inactive | – | – | – | inactive | inactive | – | – |
| O=C(N[C@@H](c1ccccc1)[C@@H]1CCCCN1)c1cccc(C(F)(F)F)c1Cl | inactive | 12.2 µM (active) | 13.7 µM (active) | – | – | – | 15.4 µM (active) | 24.3 µM (active) | – | – |
| CCn1nc(C)c2c1C(=O)NCC(c1ccc(O)cc1)=N2 | inactive | 61.1 µM (active) | 34.4 µM (active) | inactive | – | – | – | inactive | – | – |
| NC(=O)Cn1c(=O)cc(CCN2CCN(c3nccc4sccc34)CC2)c2ccc(F)cc21 | inactive | 27.3 µM (active) | 27.3 µM (active) | – | – | – | 24.3 µM (active) | inactive | – | – |
| Cc1ccccc1N1C(=O)c2cc(S(N)(=O)=O)c(Cl)cc2NC1C (stereo unspecified) | inactive | inactive | inactive | – | – | – | inactive | inactive | – | – |
| CC(C)c1nnc2ccc(-c3ocnc3-c3cc(F)ccc3F)cn12 | inactive | 27.3 µM (active) | 21.7 µM (active) | – | – | – | 27.3 µM (active) | inactive | – | – |
| CC(C)CCCCCCOC(=O)CCCCC(=O)OCCCCCCC(C)C | inactive | inactive | 30.6 µM (active) | – | – | – | inactive | inactive | – | – |
| Oc1cc(O)c(Cl)cc1Cl | inactive | inactive | inactive | – | – | – | inactive | inactive | – | – |
| c1cc[c]([Bi]([c]2ccccc2)[c]2ccccc2)cc1 | inactive | 61.1 µM (active) | – | inactive | – | – | 61.1 µM (active) | – | – | – |
| O=C(CCCCCCC(=O)Nc1ccccc1)NO | inactive | 1.06 µM (active) | 531 nM (active) and 841 nM (active) | – | – | – | 1.5 µM (active) | inactive | – | – |
| Cc1nc2ccccc2s1 | inactive | inactive | inactive | – | – | – | inactive | inactive | – | – |
| NC(=O)N(O)[C@@H]1C=C[C@H](Oc2cccc(Oc3ccc(F)cc3)c2)C1 | inactive | 54.5 µM (active) | 61.1 µM (active) | – | – | – | 54.5 µM (active) | inactive | – | – |

| SMILES | Potency [1] | Potency [2] | Potency [3] | Potency [4] | Potency [5] | Potency [6] | Potency [7] | Potency [8] | Potency [9] | Potency [10] |
| --- | --- | --- | --- | --- | --- | --- | --- | --- | --- | --- |
| CCCc1c(OCCCOc2ccc(OCC(=O)O)cc2)ccc(C(C)=O)c1O | inactive | inactive | inactive | – | inactive | inactive | – | inactive | – | – |
| COc1ccccc1N=Nc1c(S(=O)(=O)O)cc2cc(S(=O)(=O)O)cc(NC(C)=O)c2c1O | inactive | 28.8 µM (active) | 18.2 µM (active) | – | – | – | 14.4 µM (active) | 45.7 µM (active) | – | – |
| CCCCC(CC)CNCC(CC)CCCC (stereo unspecified) | inactive | inactive | inactive | – | – | – | inactive | inactive | – | – |
| O=c1[nH]c2ccc(S(=O)CCN3CCC(Cc4ccc(F)cc4)CC3)cc2o1 (stereo unspecified) | inactive | 13.7 µM (active) | 4.33 µM (active) | – | – | – | 6.86 µM (active) | inactive | – | – |
| O=C(CCCCCCCCC#CI)Oc1ccccc1 | inactive | inactive | inactive | – | inactive | inactive | – | – | inactive | inactive |
| CC(=O)[C@H]1CC[C@H]2[C@@H]3C[C@H](C)C4=CC(=O)CC[C@]4(C)[C@H]3[C@@H](O)C[C@]12C | inactive | 9.02 µM (active) | – | inactive | 0.0285 µM (active) | inactive | – | inactive | inactive | 0.0129 µM (active) |
| CNC(=O)N(c1ccccc1)c1ccccc1 | inactive | inactive | – | inactive | inactive | inactive | inactive | inactive | inactive | inactive |
| CN(C(=O)C(Cl)Cl)c1ccc(OC(=O)c2ccco2)cc1 | inactive | 26.6 µM (active) | – | inactive | inactive | inactive | – | inactive | inactive | – |
| CCCCC(=O)O[C@]1(C(=O)CO)CC[C@H]2[C@@H]3CCC4=CC(=O)CC[C@]4(C)[C@H]3[C@@H](O)C[C@@]21C | inactive | – | inactive | inactive | – | – | – | inactive | – | – |
| NC(=O)Nc1ccc(Cl)c(Cl)c1 | inactive | – | 60.9 µM (active) | inactive | – | – | 60.9 µM (active) | inactive | – | – |
| O=C(OCCOCCO)c1ccccc1Nc1cccc(C(F)(F)F)c1 | inactive | – | inactive | inactive | – | – | – | inactive | – | – |
| CCOC(=O)c1ccccc1C | inactive | – | 61.1 µM (active) | inactive | – | – | – | – | – | – |
| C/C=C(\C)C(=O)OCCC(C)CCC=C(C)C (stereo unspecified) | inactive | inactive | – | inactive | – | – | – | inactive | – | – |
| O=C(CS)OCCOC(=O)CS | inactive | – | 68.6 µM (active) | inactive | – | – | 61.1 µM (active) | inactive | – | – |
| Cc1nc2ccccn2c(=O)c1CCN1CCC(C(=O)c2ccc(F)cc2)CC1 | inactive | – | inactive | inactive | – | – | – | – | – | – |
| Nc1ccc(S(=O)(=O)O)cc1 | inactive | – | 54.8 µM (active) | inactive | – | – | inactive | inactive | – | – |
| CCCCCCCC/C=C\CCCCCCCC(=O)OC(CO)CO | inactive | inactive | – | inactive | – | – | – | inactive | – | – |
| CC1=C(/C=C/C(C)=C\C=C\C(C)=C\C(=O)O)C(C)(C)CCC1 | inactive | 34.4 µM (active) | – | inactive | – | – | – | inactive | – | – |
| CCC(C(=O)OCCN(CC)CC)c1ccccc1 (stereo unspecified) | inactive | inactive | – | inactive | inactive | inactive | – | inactive | inactive | inactive |
| O=C(C(=O)c1ccccc1)c1ccccc1 | inactive | – | inactive | – | – | – | inactive | – | – | – |
| CC[C@H](NC(=O)c1cc(F)ccc1NS(=O)(=O)c1cccc2cccnc12)c1ccccc1 | inactive | – | 57.9 µM (active) | inactive | – | – | 64.9 µM (active) | inactive | – | – |
| NC(=O)N(O)[C@@H]1COc2cc(OCc3ccccc3)ccc21 | inactive | – | 68.6 µM (active) | inactive | – | – | 61.1 µM (active) | inactive | – | – |
| CCOC(=O)C(C)Oc1ccc(Oc2nc3ccc(Cl)cc3o2)cc1 (stereo unspecified) | inactive | – | 68.6 µM (active) | inactive | inactive | inactive | 61.1 µM (active) | inactive | – | – |
| OC(CCCN1CCCCC1)(c1ccccc1)c1ccccc1 | inactive | 13.3 µM (active) | – | inactive | inactive | inactive | 29.8 µM (active) | inactive | inactive | inactive |
